# Compound activity: PubChem BioAssay, National Center for Advancing Translational Sciences (NCATS)
# Shown are actives, neighbours in structure and some others; about 10% of the full set was active somewhere.
# KB-V1 MDR tox = KB-V1 MDR subline cytotoxicity; KB-V1 MDR cells viability, CellTiter-Glo, 72 h; Potency, µM (titrated, usually from 46.1 µM), hits mostly cytotoxic; actives 3.4% (n = 400,000); further: on the % scale 0 is the no-effect control and ±100 the full control effect; nearly all actives have a fitted effect of over 60% in size
#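 Potencies derive from concentration-effect curves fitted to normalized luminescence (CellTiter-Glo) of KB-V1 cells treated for 72 h at 37 degrees C in phenol-red-free DMEM containing 10% FBS.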
# KB-3-1 tox = KB-3-1 parental cell cytotoxicity; KB-3-1 viability, CellTiter-Glo ATP luminescence, 72 h; Potency, µM (highest dose often 46.1 µM), hits mostly cytotoxic; actives 1.4% (n = 400,000); further: on the % scale 0 is the no-effect control and ±100 the full control effect; nearly all actives have a fitted effect of over 60% in size
#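 Cells are dispensed, compounds pinned in, plates held at 37 °C for 72 h, then CellTiter-Glo is added and luminescence read after 10 minutes. Cell line: parental KB-3-1 in phenol-red-free DMEM, 10% FBS.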
# Gal4-VP16 FLuc = inhibits Gal4-VP16 luciferase reporter, ROR gamma counter-screen; Drosophila S2 Gal4-VP16 UAS-luciferase, luminescence, 20 h; Potency, µM (series often up to 53.6 µM), inactives show top-dose activity, negative = inhibition, actives largely listed as inhibitors; actives 3.5% (n = 310,000);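 further: Gal4-VP16 expression switched on by copper sulfate through the metallothionein promoter; on the % scale 0 is the no-effect control and ±100 the full control effect; nearly all actives have a fitted effect of over 50% in size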
# SW480 rerep = DNA re-replication induction in SW480 cells. AID 624297. SW480 DNA re-replication, Hoechst DNA content imaging, 48 h. Potency, µM (highest dose often 46.1 µM), inactives show top-dose re-replication activation, hits mostly activators. actives 1.8% (n = 340,000); further: % of control where 0% means no effect; nearly all actives have a fitted effect of over 55% in size
#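 SW480 cells exposed to compounds for 48 hr at 37 C, 5% CO2, then Hoechst-stained 40 min. Nuclear DNA content imaged by fluorescence scanning (405 nm excitation, 500-530 nm emission); re-replication scored as increased high-intensity nuclei.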
# RORg inh = inhibitors of mouse ROR gamma transcriptional activity | P51450 | Drosophila S2 Gal4-RORgamma UAS-luciferase reporter, 20 h | Potency, µM (series often up to 53.6 µM), for inactives: top-dose activity change, negative = inhibition, actives largely listed as inhibitors | actives 5.4% (n = 310,000) | AID 2551; further: on the % scale 0 is the no-effect control and ±100 the full control effect; nearly all actives have a fitted effect of over 60% in size
# Target sequence (P51450 whole entry, looked up, the tested form may be a part): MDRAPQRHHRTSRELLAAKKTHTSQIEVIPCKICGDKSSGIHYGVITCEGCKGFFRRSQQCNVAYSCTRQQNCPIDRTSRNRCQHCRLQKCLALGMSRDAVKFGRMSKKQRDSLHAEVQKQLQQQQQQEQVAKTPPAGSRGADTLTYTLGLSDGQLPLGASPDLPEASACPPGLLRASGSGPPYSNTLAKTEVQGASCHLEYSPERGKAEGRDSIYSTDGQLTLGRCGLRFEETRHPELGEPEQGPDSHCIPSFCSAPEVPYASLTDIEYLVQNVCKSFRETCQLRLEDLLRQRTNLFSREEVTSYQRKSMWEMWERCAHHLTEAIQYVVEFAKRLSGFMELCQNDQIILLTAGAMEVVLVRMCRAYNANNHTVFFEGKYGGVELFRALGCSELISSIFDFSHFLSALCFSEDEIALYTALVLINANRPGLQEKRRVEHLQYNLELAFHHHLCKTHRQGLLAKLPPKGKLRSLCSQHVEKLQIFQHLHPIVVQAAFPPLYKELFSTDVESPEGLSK
#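 Compounds are pin-transferred onto Drosophila Schneider cells expressing a copper-inducible Gal4–ROR gamma transactivation domain fusion. After 1 hr, copper sulfate is added to 700 uM final; luciferase is read 20 hr later.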
# MCF10A rerep = induces DNA re-replication in MCF 10a normal breast cells | actives 2.9% (n = 350,000) | Potency, µM (titrated, usually from 46.1 µM), without a hit: at the top dose activity, positive = re-replication, hits mostly activators | MCF 10A DNA re-replication, Hoechst nuclear intensity, 48 h; further: % of control where 0% means no effect; nearly all actives have a fitted effect of over 50% in size
# An asterisk follows results filed as active; i = inactive; ? = inconclusive; · = not tested or not shown; [ ] = another dose, or the depositor's remark. The call rests on the fitted dose curve; in most records, active means well fitted curve in the direction sought with a large enough effect; inconclusive means small, poorly fitted or top-dose-only effect, or another doubt; inactive means no such curve, though single readings can be large; an effect the other way counts as inactive or inconclusive. Potency means the concentration at half of the fitted maximal effect.
SMILES,KB-V1 MDR tox,KB-3-1 tox,Gal4-VP16 FLuc,SW480 rerep,RORg inh,MCF10A rerep
NC(=O)c1cc2c3ccccc3ccn2c1-c1ccccc1,0.651µM*,1.16µM*,-21.1%,0.731µM*,?,?
COc1ccc(CCNC(=O)Cn2cc(C(=O)c3ccc(Cl)cc3)c(=O)c3ccc(C)nc32)cc1OC,i,i,·,·,·,·
COc1cccc(CCNC(=O)c2ccc(Cn3c(SCc4ccccc4)nc4cccnc43)cc2)c1,i,i,·,·,·,·
Cc1ccc(-c2nn(CC(=O)Nc3cccc(C(F)(F)F)c3)c(=O)c3ccccc23)cc1,i,i,·,·,·,·
COc1cccc(CNC(=O)c2cccc(S(=O)(=O)N3CCN(Cc4ccccc4)CC3)c2)c1,14.6µM*,i,·,-2.9%,·,5.9%
O=C(CSc1nc2ccccc2o1)Nc1nc(-c2ccccc2)cs1,i,i,-4.1%,-0.6%,-29.2%,12.2%
COC(=O)[C@]12CCCCC=C1N(CCc1ccc(OC)c(OC)c1)C(=O)[C@H](CC(=O)NCCc1ccccc1OC)C2,16.4µM*,i,·,·,·,·
CCC(C)c1ccc(NC(=S)Nc2ccc(OC)cc2)cc1 (stereo not drawn),?,i,5.62µM*,5.4%,7.08µM*,?
CCOc1ccc(-c2nc(Cn3c(=O)cc(-c4ccccc4)c4c(C)nn(C)c43)c(C)o2)cc1OC,i,i,·,·,·,·
COc1ccc(C)cc1NC(c1nnc(-c2ccccc2)o1)c1ccc(F)cc1Cl (stereo not drawn),i,i,·,·,·,·
Cc1ccc(N=Nc2ccc3ccccc3c2O)cc1,i,?,?,1.2%,-2.2%[1.91 µM],-1.2%
Cc1nnsc1C(=O)NC1CCCc2c1cnn2-c1ccccc1F (stereo not drawn),?,?,10µM*,-10.1%,16.6%,?
Cc1cc(C)c2c(=O)cc(CSc3nnc(-c4ccccc4)n3C)[nH]c2c1,i,i,·,·,·,·
O=CNc1c(Cl)cc2c(c1Cl)Cc1cc([N+](=O)[O-])ccc1-2,?,?,·,20.6µM*,·,?
Cc1ccc(-c2cn3c(n2)sc2cc(C(=O)N4CCCCC4)ccc23)cc1,i,i,·,·,·,·
C=CCNC(=O)NC(=S)c1ccccc1,?,i,?,?,12.6µM*,5.5%
COc1ccc(-c2nc3cnc(N4CCN(C)CC4)nc3n(C)c2=O)cc1,·,·,3.7%,·,-18.0%,·
O=C(NCCCN1CCOCC1)c1ccc(Sc2ccccc2Cl)c([N+](=O)[O-])c1,13µM*,?,2.1%,?,0.0%,?
O=C(Nc1ccc(NC(=O)c2ccco2)c(Cl)c1)c1ccc2c(c1)OCCO2,i,i,?,-5.2%,?,?
CCCCCCSc1cc(-c2nc3ccc(Cl)cn3c2NCCCC)ccc1OC,?,i,·,-17.4%[9.22 µM],·,1.9%
O=C(CSc1nnc(CNc2ccc(Cl)cc2)n1Cc1ccccc1)NCc1ccco1,i,i,-0.5%,-10.2%,11.3%,9.8%
COc1cccc(-c2nc3c(C#N)c[nH]n3c2NC2CCCC2)c1OC,i,i,·,·,·,·
CCOC(=O)Cn1nc(NC(=O)c2ccc(C(=O)OC)cc2)cc1C,i,i,-15.0%,-10.2%,-38.0%,?
CCOC(=O)CC1Sc2ccccc2NC1=O (stereo not drawn),i,i,-1.8%,-11.8%,37.3%,-7.3%
Cc1sc2ccccc2[n+]1CC(=O)c1ccc(F)cc1,i,i,·,·,·,·
Cc1c2c(n3c(nc4ccccc43)c1C#N)N(CCN(C)C)CC2,i,i,-0.5%,9.2µM*,-0.8%,16.4µM*
Cn1cc(/C=C/c2cc[n+](C)cc2)c2cc(Cl)ccc21,i,0.92µM*,-15.7%,11.2µM*,37.5%,13µM*
Cc1c(Cl)cccc1-n1ncc(C(=O)N2CCC(C)CC2)c1C1CCN(C(=O)OC(C)(C)C)CC1,i,i,·,·,·,·
CCOC(=O)c1[nH]c(C)c(C(=O)N(C)Cc2ccccc2)c1C,16.4µM*,i,-3.7%,-3.5%,32.5%,0.2%
